Test results from PubChem BioAssay AID504333 (National Center for Advancing Translational Sciences (NCATS), 2011).
Out of some 360,000 compounds screened, about 16,000 (4.4%) were called active. Another 9% or so got no clear call; they are omitted. Calls come from the whole dose curve; as a rule, active = well fitted inhibition curve with a large enough effect; inconclusive = small, poorly fitted or top-dose-only effect; inactive = no such curve, though single readings can be large or run the other way. This excerpt belongs to a sample that is enriched for actives.

Molecular target: Bromodomain adjacent to zinc finger domain protein 2B (Homo sapiens) (UniProt Q9UIF8)
Sequence (Q9UIF8 whole entry, looked up, the tested form may be a part): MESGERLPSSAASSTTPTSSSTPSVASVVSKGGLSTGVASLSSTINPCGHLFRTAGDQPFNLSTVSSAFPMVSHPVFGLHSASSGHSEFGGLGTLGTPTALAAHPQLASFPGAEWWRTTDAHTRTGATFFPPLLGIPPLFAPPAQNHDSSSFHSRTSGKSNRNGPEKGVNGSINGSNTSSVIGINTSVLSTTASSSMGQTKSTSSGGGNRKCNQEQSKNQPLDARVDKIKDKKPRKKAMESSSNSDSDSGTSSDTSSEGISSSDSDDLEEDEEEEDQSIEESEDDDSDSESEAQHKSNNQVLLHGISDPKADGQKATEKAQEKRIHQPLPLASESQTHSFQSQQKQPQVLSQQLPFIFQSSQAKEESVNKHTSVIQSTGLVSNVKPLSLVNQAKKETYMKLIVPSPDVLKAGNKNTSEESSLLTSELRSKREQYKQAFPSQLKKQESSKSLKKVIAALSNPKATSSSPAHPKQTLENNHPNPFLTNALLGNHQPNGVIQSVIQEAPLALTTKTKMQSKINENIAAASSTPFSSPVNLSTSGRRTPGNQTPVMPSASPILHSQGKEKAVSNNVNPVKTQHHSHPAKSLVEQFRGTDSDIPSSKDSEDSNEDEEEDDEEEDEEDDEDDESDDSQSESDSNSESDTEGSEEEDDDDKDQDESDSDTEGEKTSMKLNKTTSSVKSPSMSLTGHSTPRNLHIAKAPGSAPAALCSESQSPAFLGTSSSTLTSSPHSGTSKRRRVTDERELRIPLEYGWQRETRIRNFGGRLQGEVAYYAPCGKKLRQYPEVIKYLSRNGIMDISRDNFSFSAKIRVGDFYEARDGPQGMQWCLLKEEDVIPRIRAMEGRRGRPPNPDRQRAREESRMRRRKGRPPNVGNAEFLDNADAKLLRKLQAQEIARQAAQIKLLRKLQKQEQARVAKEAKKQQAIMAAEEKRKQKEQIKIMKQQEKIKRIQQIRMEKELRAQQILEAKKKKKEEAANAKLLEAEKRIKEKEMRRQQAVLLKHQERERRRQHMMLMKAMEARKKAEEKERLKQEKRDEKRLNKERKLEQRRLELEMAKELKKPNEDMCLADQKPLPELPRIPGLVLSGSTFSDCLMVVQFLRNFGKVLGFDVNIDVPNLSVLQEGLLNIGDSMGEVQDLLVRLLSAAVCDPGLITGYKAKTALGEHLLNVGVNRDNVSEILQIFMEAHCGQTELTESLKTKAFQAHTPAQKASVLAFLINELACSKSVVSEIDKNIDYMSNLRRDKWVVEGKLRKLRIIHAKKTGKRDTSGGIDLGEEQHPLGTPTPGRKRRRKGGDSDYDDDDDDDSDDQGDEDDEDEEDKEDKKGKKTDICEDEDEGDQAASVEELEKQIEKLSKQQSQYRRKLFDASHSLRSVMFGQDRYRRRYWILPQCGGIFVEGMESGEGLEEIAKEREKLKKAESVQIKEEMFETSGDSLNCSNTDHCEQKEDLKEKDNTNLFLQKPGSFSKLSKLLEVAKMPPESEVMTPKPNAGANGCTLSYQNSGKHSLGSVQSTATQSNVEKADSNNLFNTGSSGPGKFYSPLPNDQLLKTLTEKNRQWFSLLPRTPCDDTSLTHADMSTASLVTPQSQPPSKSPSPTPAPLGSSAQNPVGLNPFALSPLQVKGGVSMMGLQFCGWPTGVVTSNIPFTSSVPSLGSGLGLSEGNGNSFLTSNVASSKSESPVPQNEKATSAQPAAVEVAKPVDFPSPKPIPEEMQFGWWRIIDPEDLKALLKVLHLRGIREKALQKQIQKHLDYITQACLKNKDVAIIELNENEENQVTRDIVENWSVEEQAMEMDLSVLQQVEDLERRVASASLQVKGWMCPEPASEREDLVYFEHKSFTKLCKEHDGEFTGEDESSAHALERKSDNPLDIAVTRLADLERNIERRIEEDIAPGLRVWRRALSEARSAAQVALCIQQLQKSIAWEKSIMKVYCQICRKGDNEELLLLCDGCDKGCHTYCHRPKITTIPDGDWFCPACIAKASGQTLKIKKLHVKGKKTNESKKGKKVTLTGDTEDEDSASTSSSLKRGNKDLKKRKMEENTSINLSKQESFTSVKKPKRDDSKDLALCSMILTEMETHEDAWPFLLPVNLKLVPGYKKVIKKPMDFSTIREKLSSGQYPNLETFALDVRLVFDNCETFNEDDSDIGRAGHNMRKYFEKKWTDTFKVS
Experiment: qHTS Assay for Inhibitors of BAZ2B; note: nearly all actives have a fitted effect of over 60% in size
Conditions: AlphaScreen BAZ2B-H3K14Ac peptide displacement; series mostly up to 114 µM; activity change, negative = inhibition: at the top concentration
Outline: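 BAZ2B 50 nM plus b-H3(5-23)K14Ac 50 nM, PBS pH 7.4/0.01% Tween-20, 30 min RT; compound added (max 110 uM), 30 min RT; streptavidin donor/Ni-chelate acceptor beads 10 ug/mL final, 20 min dark; AlphaScreen read.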
% is set by controls: 0 for no effect and ±100 for the full control effect; potency is the fitted concentration of half-maximal effect.

Activity change, negative = inhibition, inactive:
COc1ccc(Br)cc1/C=N/NC(=O)c1cccc(S(=O)(=O)N2CCOCC2)c1 -15.1%
CCOC(=O)CCc1c(C)c2ccc(OCc3nn[nH]n3)c(C)c2oc1=O -1.46%
COc1ccc(S(=O)(=O)NCC(c2ccc(C)cc2)N2CCN(C)CC2)cc1OC (stereo not given) 29.4%
CN(C(=O)c1ccc2c(c1)N(Cc1cccc(Cl)c1)C(=O)c1ccccc1S2=O)C1CCCCC1 (stereo not given) -10.9%
CCOc1ccc(CNC(=O)c2ccc(CS(=O)c3ccccc3)o2)cc1 (stereo not given) -17.4%
CCOC(=O)Nc1ccc2c(c1)N(C(=O)CCCl)c1ccccc1[S@]2=O -5.38%
Brc1ccc2c(c1)NC(c1cccnc1)=NC(c1ccccc1)=N2 -2.3%
CCc1ccc(NC(=O)c2cnc3c(-c4ccccc4)c(C)nn3c2C)cc1 4.97%
O=Cc1c(N2CCN(c3cccc(Cl)c3)CC2)nc2ccccn2c1=O -33.1%
CCC(=O)N1CCc2cc(CNS(=O)(=O)c3ccc(Br)s3)ccc21 4%
COc1ccc(CCNS(=O)(=O)c2cc(-c3cc(C)no3)ccc2C)cc1OC -3.59%
C=CCOC(=O)C1=C[C@@H](c2ccccc2)C[C@@H](OCc2ccc(CO)cc2)O1 -1.46%
O=c1c2cccnc2n(Cc2cccc(F)c2)c(=O)n1Cc1ccccc1Cl 41.6%
O=C(NCCN1C(=O)C2C3C=CC(C3)C2C1=O)Nc1ccccn1 (stereo not given) 9.03%
O=C(CCS(=O)(=O)c1ccccc1)N(Cc1cccnc1)c1nc2c(F)cccc2s1 -1.19%
Cc1ccc2nc(COc3cccc(NC(=O)c4ccccc4Cl)c3)cc(=O)n2c1 6.72%
CCn1cc2nc(SCc3ccccc3Cl)n(CCc3ccccc3)c(=O)c2n1 -16.7%
COc1cccc(CNC(=O)CSc2c3c(nc4cc(Cl)ccc24)CCCC3)c1 1.25%
CCOc1cc(C(=O)Nc2nnc3n2CCS3)cc(OCC)c1OCC 13.3%
COC(=O)CN1C(=O)CSc2ccc(S(=O)(=O)Nc3cc(C)ccc3C)cc21 -14.5%
Cc1ccccc1C(=O)Nc1cc(C)c(O)c(-c2nc3ccccc3o2)c1 -18.7%
CC(=O)Nc1cccc(NC(=O)CSc2cn(CC(=O)N3CCCC3)c3ccccc23)c1 -15.1%
CCOc1ccc(NC(=O)c2ncoc2-c2ccco2)cc1 -33.1%
COc1ccc(NC(=O)COCc2cc(-c3ccco3)on2)cc1 4.22%
Cc1ccc(NC(=O)Cc2ccc(NC(=O)N3CCCCc4ccccc43)cc2)cc1 -19.7%
O=C(NCc1ccccc1Cl)c1cccn1-c1nnc(N2CCCCC2)s1 -15%
COC(=O)c1ccccc1NC(=O)Cn1c(=O)cc(C)c2c(C)nn(-c3cccc(Cl)c3C)c21 -12.2%
Cc1ccc(-n2ncc3c(N4CCC(C(N)=O)CC4)ncnc32)cc1 -0.637%
Cc1ccccc1C(=O)NCc1nc(-c2ccc(Cl)cc2)no1 2.6%
CCC1CCCCN1C(=O)Cn1c(=O)n(CCCCCC(=O)NCc2ccccc2)c(=O)c2sccc21 (stereo not given) 4.84%
CCC(=O)N1CCc2cc(Br)cc(S(=O)(=O)CCC(=O)N3CCN(c4ccc(F)cc4)CC3)c21 3.17%
CCOCCCNC(=O)c1c(NC(=O)c2nc(SC)ncc2Cl)sc2c1CCCC2 -6%
COc1ccc(-c2nc(S(=O)(=O)c3ccccc3)c(N3CCCCC3)o2)cc1 1.28%
COc1cccc(-c2n[nH]c3c2C(c2cccc(O)c2)N(C)C3=O)c1 (stereo not given) -16%
COc1ccc(Cc2nc3ccc(C(=O)NCc4ccccc4Cl)cc3o2)cc1 -10.8%
O=C(Nc1n[nH]c(C(F)(F)F)n1)c1cccs1 -9.64%
Cc1ccc(/C=N/NC(=O)C2=NNC(c3ccccc3)(c3ccccc3)C2)c(O)c1 -5.41%
Cc1ccc(-c2nnc(Nc3ccc(OCC(N)=O)cc3)c3ccccc23)cc1S(=O)(=O)NCC1CCCO1 (stereo not given) -14.3%
N[C@@H](Cc1ccccc1)C(=O)N1CCOCC1 -4.8%
Cc1cccn2c(=O)c3cc(C(=O)NC(C)c4ccccc4)c(=N)n(CCCO)c3nc12 (stereo not given) 0.391%
O=C(CCN1CCN(c2ccccc2)CC1)NNC(=S)Nc1ccccc1 -17.5%
CCC(C(=O)Nc1cc(OC)ccc1OC)n1c(=O)c(C(F)(F)F)nc2ccccc21 (stereo not given) -1.26%
Cc1ccnc(SCC(N)=O)n1 -21.5%
Cc1cccc(OCC(=O)N(Cc2ccc(C(C)C)cc2)Cc2ccco2)c1C 42%
CCc1ccc(NC(=O)CCCc2nnc3n(CCCOC)c(=O)c4sccc4n23)cc1 -31.2%
COc1ccc(OC)c(NC(=O)CSC2=Nc3ccccc3C3=NC(CC(=O)NCCc4ccccc4)C(=O)N23)c1 (stereo not given) -15.3%
Cc1cccc(NC(=S)NCCN(C2CCCCC2)C2CCCC2)c1 -24.5%
COc1ccccc1Cc1nc2ccccc2nc1SCC(=O)N1CCCc2ccccc21 -3.57%
COc1cccc(NC(=S)NCc2ccccn2)c1 -30.1%
CCn1c2ccccc2c2cc(NC(=O)COC(=O)c3ccccc3Br)ccc21 -36.9%
CC[C@H](C)[C@@H](C(=O)N1CCNCC1)n1cc([C@@H](N)Cc2ccc(O)cc2)nn1 -27.4%
Cc1cc2ccccc2n1CCNC(=O)c1ccc(F)cc1 -14.6%
CCOc1ccccc1NC(=O)Cn1nnc(C(=O)NCc2cccs2)c1N -12.9%
CC1CCN(S(=O)(=O)c2ccc3c(c2)N(CC(=O)NCCc2ccccc2)C(=O)CO3)CC1 -21.3%
CC(=O)c1cc(-c2ccccc2)[nH]c1N1CCCC1 -1.94%
COC(=O)c1scc(-c2ccc(C)cc2)c1S(=O)(=O)Nc1cc(Cl)c(OC)cc1OC -22.8%
CCC(=O)Nc1sc(C(=O)Nc2ccccc2)c(C)c1C(=O)OC -18%
COc1cc2ccccc2cc1C(=O)Nc1cccc(-c2nc3ccccc3o2)c1 1.7%
O=c1oc2c(CN3CCCCC3)c(O)ccc2c2c1CCCCC2 -12.4%
O=C(CSc1ncc(-c2ccccc2)[nH]1)Nc1ccc(F)cc1F -39%
Fc1ccccc1Oc1ncnc2c1oc1ccccc12 6.13%
CC(C)C(c1nnnn1Cc1ccccc1)N1CCC(C(N)=O)CC1 (stereo not given) 7.71%
CCOC(=O)N1CCc2c(sc3c2C(=O)NC(c2ccccc2F)N3)C1 (stereo not given) -8.51%
Cc1cc(C)cc(OC(C)C(=O)Nc2nc3c(s2)CCCC3)c1 (stereo not given) -7.96%
CN(C)S(=O)(=O)c1ccc(C(=O)N(Cc2cccnc2)c2nc3c(F)cc(F)cc3s2)cc1 1.49%
CCCCN(CC)CCCNC(=O)Cn1ncc2c([nH]c3ccc(C)cc32)c1=O 2.67% [at 57.1 µM]
CC1CC(C)(C)NC(=S)N1CCC(=O)N1CCN(Cc2ccccc2)CC1 (stereo not given) -0.357%
CCN1CCN(CCCNC(=O)c2cnn(-c3ccc(C)cc3C)c2C2CCN(C(=O)OC(C)(C)C)CC2)CC1 4.75% [at 57.1 µM]
CC(C)(C)c1ccc(S(=O)(=O)N2CCN(C(=O)c3cc(-c4ccc(Br)cc4)n[nH]3)CC2)cc1 -6.78%
Cc1[nH]n(C)c(=O)c1N=Nc1ccc(S(C)(=O)=O)cc1 -19.1%
COc1cc(C(=O)N(Cc2ccc(C(C)C)cc2)C2CCS(=O)(=O)C2)cc(OC)c1OC (stereo not given) 2.98%
COc1ccc(C(=O)Nc2onc3c2CCCC3)cc1 -3.98%
CCc1cc2c(cc(C(=O)OC)n2Cc2nc(-c3ccc(C)cc3)oc2C)s1 -11.1%
CCc1ccccc1NC(=O)CSc1nnc(-c2ccccc2)c(-c2ccccc2)n1 -21.5%
COc1cc(NC(=O)c2cc3ccc4cccnc4c3[nH]2)cc(OC)c1OC 3.36% [at 57.1 µM]
COc1ccc(N2CCN(Cc3nnc(-c4ccccc4)o3)CC2)cc1 -35.9%
CCOc1ccc2oc(=O)cc(CN3CCN(C(=O)c4ccc(F)cc4)CC3)c2c1 -6.12%
COc1cccc(Cn2c(CNS(=O)(=O)c3ccc(Cl)s3)nc3cccnc32)c1 -1.14%
CCC(=O)OCCNc1nc(-c2ccccc2)nc2ccccc12 3.03%
CC(C)Oc1ccc(NC(=O)c2cc3ccccc3o2)cc1 -17.6%
CC(=O)Nc1ccc(/C=C/C(=O)c2ccccc2)cc1 -0.126%
O=C(Cn1cc(SCc2cccc(Cl)c2)c2ccccc21)N1CCCCC1 1.17%
CC(C)c1ccc(C2C(C(=O)c3ccco3)=C(O)C(=O)N2CC2CCCO2)cc1 (stereo not given) -25.4%
Cc1ccc(OCCn2c(CNc3ccccc3C)nc3ccccc32)cc1 -26.1%
Cc1ccccc1NC(=O)Nc1ccccc1N1CCCCC1 -6.52%

Potency, active:
Cc1cnc(NC(=O)c2ccccn2)s1 35.5 µM
Cc1ccccc1NC(=O)CN1C(=O)N/C(=C\c2cccn2-c2cccc(C(=O)O)c2)C1=O 20 µM
Cc1nc2ccccc2nc1N/N=C/c1ccc(O)cc1O 25.1 µM
Nc1ccc(N=Nc2ccccc2Cl)c(N)n1 25.1 µM
OC(CNCCc1ccc(Cl)cc1Cl)COc1ccccc1 (stereo not given) 70.8 µM
c1ccc2c(C[n+]3csc4ccccc43)cccc2c1 56.2 µM
N#C/C(=C\C1=C(N2CCOCC2)C(=C\c2ccccc2)/CC1)C(=O)Nc1ccccc1F 2 µM
Cc1ccc(C(=O)N/N=C\c2cc(Br)c(Br)o2)cn1 50.1 µM
CCCCOc1ccc(CN2C(=O)C(=O)c3cc(Br)cc(C)c32)cc1OC 6.31 µM
C=CC[n+]1c(-c2ccc(C)cc2)csc1NNC(=O)Nc1ccccc1 31.6 µM
COC/C=C/C1=CC2=CC(=O)C(C)(OC(=O)CCC(=O)OC)C(=O)C2=CO1 (stereo not given) 50.1 µM
CCOc1cccc(-c2nn3c(-c4ccccn4)nnc3s2)c1 50.1 µM
Cc1ccc(-c2nc3ccccn3c2Nc2c(C)cccc2C)o1 28.2 µM
Cc1ccc(NC(=O)COc2ccc(/C=N\NC(=O)c3cccnc3)cc2)cc1C 56.2 µM
CN(CCOc1ccccc1)C(=O)c1cc(-c2ccco2)nc2ccccc12 44.7 µM
CC(=O)c1sc(NC(=O)C2=NN(c3ccccc3)C(=O)CC2)nc1C 70.8 µM
CC(O)CNCCOc1cccc(Oc2ccccc2)c1 (stereo not given) 50.1 µM
C/C(=N\NC(=O)c1ccoc1C)c1ccccc1O 50.1 µM
CC(NC(=O)c1ccco1)C(=O)Nc1nc(-c2ccccn2)cs1 (stereo not given) 22.4 µM
Oc1c(CN2CCCC2)cc(COCc2ccccc2)c2cccnc12 17.8 µM
